Measured values as given in the supplement of paper PMC12067093, “Discovery and optimisation of a covalent ligand for TRIM25 and its application to targeted protein ubiquitination” (Chemical Science, 2025).
The full data set covers some 21,000 targets. This sample favours those with the largest changes.

Compound: CC1Cc2ccccc2N1C(=O)C1CCCN(C1)C(=O)CCl (mixture of isomers) [TRIM25 ligand 11 (diastereomer mixture)]
Test: probe-labelled cysteine peptide fold change vs DMSO (competition) (log2 fold change); higher = less target engagement (more negative = stronger competition)
Settings: THP-1, incubation time: 4 h
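Note: competitive chemoproteomic profiling in live THP-1 cells with an iodoacetamide desthiobiotin (IA-DTB) probe, comparing probe-labelled peptide intensities in compound-treated cells against DMSO-treated controls.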

Sequence of UniProt P22307 (P22307 whole entry, looked up): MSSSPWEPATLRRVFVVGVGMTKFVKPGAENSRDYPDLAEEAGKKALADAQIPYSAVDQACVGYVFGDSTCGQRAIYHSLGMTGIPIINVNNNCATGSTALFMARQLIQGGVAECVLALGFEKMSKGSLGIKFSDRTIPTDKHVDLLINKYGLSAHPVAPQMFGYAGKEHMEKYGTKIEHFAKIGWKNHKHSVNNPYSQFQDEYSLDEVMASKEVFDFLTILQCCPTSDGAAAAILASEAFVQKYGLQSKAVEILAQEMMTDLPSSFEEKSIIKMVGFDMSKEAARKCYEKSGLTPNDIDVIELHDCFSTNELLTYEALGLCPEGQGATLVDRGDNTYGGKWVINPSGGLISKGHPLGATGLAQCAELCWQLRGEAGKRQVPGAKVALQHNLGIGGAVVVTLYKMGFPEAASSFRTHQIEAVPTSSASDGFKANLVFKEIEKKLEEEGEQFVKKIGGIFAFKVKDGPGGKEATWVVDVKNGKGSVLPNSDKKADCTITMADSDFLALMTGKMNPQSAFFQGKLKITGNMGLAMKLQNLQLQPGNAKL
Sequence of UniProt Q15637 (Q15637 whole entry, looked up): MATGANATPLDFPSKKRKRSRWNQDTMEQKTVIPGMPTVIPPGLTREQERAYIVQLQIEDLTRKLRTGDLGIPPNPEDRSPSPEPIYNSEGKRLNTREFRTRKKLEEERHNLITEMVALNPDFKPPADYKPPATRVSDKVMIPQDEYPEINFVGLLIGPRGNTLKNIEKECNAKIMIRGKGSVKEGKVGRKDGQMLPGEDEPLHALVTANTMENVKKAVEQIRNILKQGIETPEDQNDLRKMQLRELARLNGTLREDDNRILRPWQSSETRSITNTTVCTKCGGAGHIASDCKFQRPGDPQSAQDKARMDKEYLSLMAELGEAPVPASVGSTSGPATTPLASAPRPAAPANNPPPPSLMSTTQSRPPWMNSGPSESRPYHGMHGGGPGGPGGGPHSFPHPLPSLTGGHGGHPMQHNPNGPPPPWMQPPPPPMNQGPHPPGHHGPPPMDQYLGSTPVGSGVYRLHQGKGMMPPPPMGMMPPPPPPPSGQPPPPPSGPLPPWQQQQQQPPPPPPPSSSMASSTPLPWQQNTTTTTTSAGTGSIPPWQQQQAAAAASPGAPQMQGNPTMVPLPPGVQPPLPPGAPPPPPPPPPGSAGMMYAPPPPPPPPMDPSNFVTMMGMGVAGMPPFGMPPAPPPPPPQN
Sequence of UniProt Q8N697 (Q8N697 whole entry): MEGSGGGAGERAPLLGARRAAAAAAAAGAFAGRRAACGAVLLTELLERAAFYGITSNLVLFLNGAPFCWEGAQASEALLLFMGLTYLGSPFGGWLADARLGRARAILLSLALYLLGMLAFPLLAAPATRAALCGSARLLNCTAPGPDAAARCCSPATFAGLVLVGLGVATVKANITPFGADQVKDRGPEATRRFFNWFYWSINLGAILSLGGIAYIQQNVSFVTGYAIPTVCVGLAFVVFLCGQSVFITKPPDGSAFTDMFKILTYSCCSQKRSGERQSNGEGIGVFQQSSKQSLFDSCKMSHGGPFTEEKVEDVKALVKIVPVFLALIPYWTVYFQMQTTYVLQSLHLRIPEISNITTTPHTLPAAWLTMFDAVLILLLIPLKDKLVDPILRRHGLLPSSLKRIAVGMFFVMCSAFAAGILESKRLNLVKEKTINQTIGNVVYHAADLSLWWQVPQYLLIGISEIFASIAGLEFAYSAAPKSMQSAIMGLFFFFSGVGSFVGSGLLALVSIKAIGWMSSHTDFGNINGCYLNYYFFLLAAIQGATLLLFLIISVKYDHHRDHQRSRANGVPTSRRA
Sequence of UniProt Q14683 (Q14683 whole entry, looked up): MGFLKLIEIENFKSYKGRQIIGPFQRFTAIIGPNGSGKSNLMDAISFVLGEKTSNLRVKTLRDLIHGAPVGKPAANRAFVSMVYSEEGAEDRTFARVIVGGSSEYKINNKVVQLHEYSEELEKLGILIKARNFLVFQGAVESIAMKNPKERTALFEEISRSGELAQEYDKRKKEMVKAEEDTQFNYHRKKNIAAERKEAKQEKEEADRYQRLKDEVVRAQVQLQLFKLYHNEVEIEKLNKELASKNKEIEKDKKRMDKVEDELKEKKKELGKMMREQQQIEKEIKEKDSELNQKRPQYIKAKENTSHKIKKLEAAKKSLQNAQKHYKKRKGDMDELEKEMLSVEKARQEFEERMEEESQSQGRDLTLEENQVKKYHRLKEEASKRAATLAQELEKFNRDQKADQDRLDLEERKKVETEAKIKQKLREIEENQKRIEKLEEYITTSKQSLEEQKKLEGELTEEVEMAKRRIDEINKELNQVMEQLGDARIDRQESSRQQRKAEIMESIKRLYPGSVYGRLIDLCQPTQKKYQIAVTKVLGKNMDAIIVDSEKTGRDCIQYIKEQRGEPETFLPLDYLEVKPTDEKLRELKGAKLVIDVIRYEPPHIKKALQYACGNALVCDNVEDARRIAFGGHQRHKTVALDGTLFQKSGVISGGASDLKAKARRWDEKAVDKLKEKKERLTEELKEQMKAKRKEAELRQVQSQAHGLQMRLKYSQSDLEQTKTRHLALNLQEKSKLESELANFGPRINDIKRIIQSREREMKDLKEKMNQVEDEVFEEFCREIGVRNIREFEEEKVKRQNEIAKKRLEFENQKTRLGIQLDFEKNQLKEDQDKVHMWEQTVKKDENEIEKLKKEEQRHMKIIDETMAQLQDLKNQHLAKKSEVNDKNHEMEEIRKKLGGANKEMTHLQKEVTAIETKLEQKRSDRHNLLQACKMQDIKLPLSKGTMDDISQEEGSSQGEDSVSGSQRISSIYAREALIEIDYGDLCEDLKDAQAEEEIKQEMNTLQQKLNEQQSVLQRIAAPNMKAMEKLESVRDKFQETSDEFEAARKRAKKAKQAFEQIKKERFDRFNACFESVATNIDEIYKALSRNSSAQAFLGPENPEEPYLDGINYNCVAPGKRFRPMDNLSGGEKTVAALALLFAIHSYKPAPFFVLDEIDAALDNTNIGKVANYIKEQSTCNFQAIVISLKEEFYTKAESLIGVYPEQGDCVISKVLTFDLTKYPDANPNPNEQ
Sequence of UniProt P08697 (P08697 whole entry): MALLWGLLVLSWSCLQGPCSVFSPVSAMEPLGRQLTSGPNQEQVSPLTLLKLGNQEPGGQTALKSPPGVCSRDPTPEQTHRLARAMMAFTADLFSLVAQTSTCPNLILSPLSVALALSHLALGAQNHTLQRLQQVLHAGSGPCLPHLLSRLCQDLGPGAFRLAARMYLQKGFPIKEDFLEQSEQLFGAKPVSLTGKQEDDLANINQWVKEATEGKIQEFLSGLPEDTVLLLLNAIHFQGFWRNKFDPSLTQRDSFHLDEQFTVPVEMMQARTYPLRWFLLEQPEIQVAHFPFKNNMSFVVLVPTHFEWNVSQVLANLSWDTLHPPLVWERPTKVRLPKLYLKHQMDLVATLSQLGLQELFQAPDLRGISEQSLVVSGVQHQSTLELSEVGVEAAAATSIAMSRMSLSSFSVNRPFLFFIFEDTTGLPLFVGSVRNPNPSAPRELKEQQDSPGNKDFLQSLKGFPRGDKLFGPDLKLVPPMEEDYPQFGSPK
Sequence of UniProt Q99470 (Q99470 whole entry, looked up): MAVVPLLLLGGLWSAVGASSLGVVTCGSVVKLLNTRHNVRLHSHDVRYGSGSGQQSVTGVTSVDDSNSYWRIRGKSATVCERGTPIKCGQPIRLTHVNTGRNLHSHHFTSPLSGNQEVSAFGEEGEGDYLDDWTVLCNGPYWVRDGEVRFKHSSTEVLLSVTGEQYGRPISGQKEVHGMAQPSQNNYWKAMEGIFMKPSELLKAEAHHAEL
Sequence of UniProt Q9HAT2 (Q9HAT2 whole entry): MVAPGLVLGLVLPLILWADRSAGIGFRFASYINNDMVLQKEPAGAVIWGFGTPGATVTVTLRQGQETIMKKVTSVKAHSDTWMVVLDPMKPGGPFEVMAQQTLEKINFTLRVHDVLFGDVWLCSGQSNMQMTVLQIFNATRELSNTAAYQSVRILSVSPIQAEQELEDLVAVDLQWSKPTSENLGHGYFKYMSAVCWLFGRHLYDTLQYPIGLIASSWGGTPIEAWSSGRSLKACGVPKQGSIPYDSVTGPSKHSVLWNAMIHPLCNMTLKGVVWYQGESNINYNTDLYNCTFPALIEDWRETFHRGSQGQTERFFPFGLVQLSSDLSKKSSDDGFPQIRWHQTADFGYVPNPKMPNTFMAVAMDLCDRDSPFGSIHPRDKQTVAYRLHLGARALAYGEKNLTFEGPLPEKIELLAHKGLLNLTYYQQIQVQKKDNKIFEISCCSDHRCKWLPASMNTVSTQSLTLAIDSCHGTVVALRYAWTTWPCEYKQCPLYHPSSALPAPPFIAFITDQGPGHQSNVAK
Sequence of UniProt Q9Y265 (Q9Y265 whole entry, looked up): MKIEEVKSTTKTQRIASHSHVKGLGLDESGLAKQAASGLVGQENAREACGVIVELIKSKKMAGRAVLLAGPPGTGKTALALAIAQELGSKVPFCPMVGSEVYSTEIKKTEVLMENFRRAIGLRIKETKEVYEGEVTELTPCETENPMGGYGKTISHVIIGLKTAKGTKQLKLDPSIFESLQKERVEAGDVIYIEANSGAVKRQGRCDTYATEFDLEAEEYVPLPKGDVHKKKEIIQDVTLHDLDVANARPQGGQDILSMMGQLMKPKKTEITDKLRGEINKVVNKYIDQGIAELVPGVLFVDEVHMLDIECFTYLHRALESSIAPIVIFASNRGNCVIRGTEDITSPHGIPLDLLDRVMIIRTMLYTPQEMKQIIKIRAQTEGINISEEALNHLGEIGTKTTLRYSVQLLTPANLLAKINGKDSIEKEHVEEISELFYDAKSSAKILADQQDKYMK
Sequence of UniProt Q96CW6 (Q96CW6 whole entry, looked up): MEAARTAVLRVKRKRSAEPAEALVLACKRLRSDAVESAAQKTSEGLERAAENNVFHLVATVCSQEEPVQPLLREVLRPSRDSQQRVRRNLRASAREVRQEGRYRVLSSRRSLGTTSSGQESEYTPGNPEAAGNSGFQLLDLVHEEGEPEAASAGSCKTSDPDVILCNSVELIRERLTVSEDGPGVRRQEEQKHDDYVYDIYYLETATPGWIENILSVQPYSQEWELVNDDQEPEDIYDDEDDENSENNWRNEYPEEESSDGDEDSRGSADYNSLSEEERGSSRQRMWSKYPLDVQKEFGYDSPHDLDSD

Target	probe-labelled cysteine peptide fold change (10 µM)	probe-labelled cysteine peptide fold change (50 µM)
SNTB1_Q13884_515_DGEIQLDLHSCPKPIVFIIHSFLSAK (UniProt Q13884)	-0.207	0.302
SLC7A6OS_Q96CW6_62_AAENNVFHLVATVCSQEEPVQPLLR (UniProt Q96CW6)	-0.0977	-0.671
SEC13_P55735_77_GHEGPVWQVAWAHPMYGNILASCSYDR (UniProt P55735)	-0.107	-0.123
SAMD4B_Q5PRF9_20_GWNECEQTVALLSLLK<|>SAMD4A_Q9UPU9_20_GWNECEQTVALLSLLK (UniProt Q9UPU9+Q5PRF9)	-0.204	0.121
SLC2A9_Q9NRM0_36_ALLECDHLR (UniProt Q9NRM0)	-0.0472	-0.18
SDF2_Q99470_137_NLHSHHFTSPLSGNQEVSAFGEEGEGDYLDDWTVLCNGPYWVR (UniProt Q99470)	0.298	0.622
RPS28_P62857_27_TGSQGQCTQVRVEFMDDTSR (UniProt P62857)	-0.718	-0.281
SAR1B_Q9Y6B6_102_NYLPAINGIVFLVDCADHER (UniProt Q9Y6B6)	0.177	0.151
SHCBP1_Q8NEM2_591_VDLEELIECATGK (UniProt Q8NEM2)	0.088	-0.228
SETX_Q7Z333_1398_AGSHTAQNSDIFVPESDRSDYNCTGGTEVLANSNR (UniProt Q7Z333)	-0.136	-0.652
RTCB_Q9Y3I0_485_NVTDVVNTCHDAGISK (UniProt Q9Y3I0)	-0.0281	-0.0777
RUVBL1_Q9Y265_94_VPFCPMVGSEVYSTEIK (UniProt Q9Y265)	0.0537	-0.0791
SMARCC2_Q8TAQ2_80_CFLDFK (UniProt Q8TAQ2)	-0.00468	0.128
SEC16A_O15027_1293_YWCDAEYDAYR (UniProt O15027)	-0.117	-0.311
SIAE_Q9HAT2_367_MPNTFMAVAMDLCDRDSPFGSIHPR (UniProt Q9HAT2)	-0.176	-0.565
RUFY1_Q96T51_692_VCDSCHTLLLQR (UniProt Q96T51)	0.114	-0.0564

Target	probe-labelled cysteine peptide fold change (10 µM)	probe-labelled cysteine peptide fold change (50 µM)
SMC1A_Q14683_781_MNQVEDEVFEEFCR (UniProt Q14683)	0.0344	0.0302
SLC15A4_Q8N697_269_ILTYSCCSQK (UniProt Q8N697)	-0.00859	-0.114
SETDB1_Q15047_781_RLEECLPTGVYECNKR (UniProt Q15047)	-0.124	-0.00361
SMARCD2_Q92925_298_CTLLLMLDHQPPQYK (UniProt Q92925)	-0.0298	-0.00447
SCFD2_Q8WU76_507_ALAQVFCEESGLSPLLQK (UniProt Q8WU76)	0.0961	0.0426
SMN2_Q16637_60_NGDICETSGKPK (UniProt Q16637)	-0.146	-0.16
SIRT6_Q8N6T7_141_LAELHGNMFVEECAK (UniProt Q8N6T7)	0.087	0.00561
SNX27_Q96L92_432+434_TCEGYNEIIFPHCACDSR (UniProt Q96L92)	0.835	0.695
SF1_Q15637_282+292_CGGAGHIASDCK (UniProt Q15637)	-0.0927	-0.0122
SCP2_P22307_115_QLIQGGVAECVLALGFEK (UniProt P22307)	-2.21	-2.14
SERPINF2_P08697_152_LCQDLGPGAFR (UniProt P08697)	0.591	0.7
SLC35B1_P78383_119_SCKPIPVMLLGVTLLK (UniProt P78383)	-0.942	0.0401
RSF1_Q96T23_1311_IETDEEESCDNAHGDANQPAR (UniProt Q96T23)	0.0514	0.0946
SERBP1_Q8NC51_11_PGHLQEGFGCVVTNRFDQLFDDESDPFEVLK (UniProt Q8NC51)	-0.323	-0.648
SRI_P30626_75_CLTQSGIAGGYKPFNLETCR (UniProt P30626)	0.0396	-0.0761
SNRPB_P14678_43+45_HMNLILCDCDEFRK (UniProt P14678)	-0.0283	-0.00106
